Pf Dd2 inh: Plasmodium falciparum Dd2 growth inhibition. P. falciparum Dd2 growth, SYBR Green, 72 h. Potency, µM (highest dose often 28.9 µM), most hits filed as inhibitors. hit rate 4.3% among 120,000. AID 1347417; active = well fitted inhibition curve with a large enough effect; note: nearly all actives have a fitted effect of over 65% in size
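Readout: SYBR Green fluorescence, 485 nm excitation, 535 nm emission, after ~16 h lysis at 37C. Before that, Dd2-infected red cells (2.5% hematocrit) grew 72 h with compound, 29 uM top final concentration.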
Each line names hits and unclear results; the compound was inactive in the other large screens; ! = not active in a repeat. The entries come from a sample that favours hits as a whole.

CCn1ccc(C(=O)NCC2Cn3cccc3C(=O)N2CC(C)C)n1 (configuration not stated)	none
Cn1nccc1C(=O)N1CCC2(CC1)CC(OCC1CC1)CCO2 (configuration not stated)	none
CC(C)(C)C(=O)N[C@H]1CO[C@H]2[C@@H]1OC[C@@H]2Nc1nccc(-c2cccc(C#N)c2)n1	none
CCN1c2cc(C(=O)NCc3ccncc3)ccc2C(=O)N2CCCCCC21 (configuration not stated)	none
c1ccc(CN2CCNc3cc(Nc4ccc(N5CCOCC5)cc4)ncc3C2)cc1	Pf Dd2 inh 11.2µM
COc1ccccc1Nc1ncc2c(n1)CN(C(=O)c1ccnn1C)CCN2	none
CC(=O)N1CC2(Cc3ccccc31)CN(C(=O)c1ccc(Cl)cc1)C2	none
Cc1ccc(C(=O)N2C(C(=O)NCC3CCCO3)COC23CCN(C(=O)CC(C)(C)C)CC3)cc1 (configuration not stated)	none
Cc1cccc(CC(=O)N2CCC3(CC2)CC(N(C(=O)NC(C)C)C2CC2)CCO3)c1 (configuration not stated)	none
CCc1ccc(NC(=O)C2CCCN(S(=O)(=O)c3cccc4cccnc34)C2)cc1 (configuration not stated)	Pf Dd2 inh 14µM
O=C(NCCc1ccccc1)[C@@H]1COCC(=O)N1Cc1ccc(F)cc1	none
OC1(CN2CCN(c3nccs3)CC2)CNCCOC1 (configuration not stated)	none
Cc1noc(C)c1S(=O)(=O)N1CCCC(Cn2c(C3CC3)nc3cccnc32)C1 (configuration not stated)	none
CC(=O)NC1(C)CN(Cc2ccc(-c3cccc(F)c3)s2)C1	none
O=C1N(CCc2ccccc2)c2ccccc2C12CCN(CC1CC1)C2 (configuration not stated)	Pf Dd2 inh 5µM!
COC(=O)CCNC(=O)C1c2ccccc2C(=O)N(CC(C)C)C12CCCCC2 (configuration not stated)	none
CCC(C)NC(=O)c1cnn(-c2ccc(Cl)cc2)c1C1CCN(C(=O)OC(C)(C)C)CC1 (configuration not stated)	Pf Dd2 inh 11µM
O=C(CCc1cccnc1)N1CCCC(CCc2cccc(F)c2)C1 (configuration not stated)	none
O=S1(=O)NCC2(CCCN(Cc3cccnc3)C2)Oc2ncccc21 (configuration not stated)	none
COc1ccc(OCC(=O)N(Cc2cccs2)c2ccc(OC)cc2)cc1	none
O=C1NC2(CCCN(Cc3ccccn3)C2)COc2ccccc21 (configuration not stated)	Pf Dd2 inh 0.631µM
O=C(c1ccccc1F)N1CCC2(CC1)COc1ccccc1CN2	Pf Dd2 inh 1.1µM
COCC(=O)N[C@H]1CO[C@H]2[C@@H]1OC[C@@H]2Nc1nccc(-c2cccc(C#N)c2)n1	Pf Dd2 inh 11µM
CC(=O)Nc1ccc(CN2CCCC(N3CCN(c4ccccc4)CC3)C2)cc1 (configuration not stated)	none
CN(CC1CCOCC1)S(=O)(=O)c1ccc(F)cc1	none
O=C(O)CCn1ncc2cc(OC3CCN(C(=O)Oc4ccccc4)CC3)ccc21	none
COc1ccccc1CC(=O)Nc1ccc2ncnc(N3CCCCC3)c2c1	none
COc1cc(CN2CCC(C)(NC(C)=O)CC2)cc(-c2ccccc2)c1	none
CCNC(=O)N1C[C@@H](Oc2cccnc2)C[C@H]1C(=O)N1CCCC1	none
COc1ccc(OC)c(-c2cnc3[nH]cc(CC(=O)NCc4cccnc4)c3c2)c1	none
Cc1noc(C)c1CCC(=O)NC1CC(c2cc(=O)[nH]c(C3CC3)n2)C1 (configuration not stated)	none
COc1ccc(CC(=O)Nc2ccc3ncnc(N4CCCCC4)c3c2)c(Cl)c1	none
CC(C)(C)NC(=O)N1CCC(OC2CCN(S(C)(=O)=O)CC2)CC1	none
O=c1c(N2CCc3ccccc3C2)csc2ccccc12	none
O=C(Cc1c[nH]c2ncc(-c3ccccc3)cc12)NCc1cnccn1	none
CC(C)NC(=O)OC[C@H]1C[C@@H]2CCN1C[C@@H]2c1cc(-c2ccc3ccccc3c2)nn1C	none
Cc1cc(C)c2c(=O)cc(C(=O)Nc3ccc(S(=O)(=O)N(C)Cc4ccccc4)cc3)oc2c1	none
COc1ccccc1-c1noc(-c2nnn3c2COC(c2ccc(F)cc2)C3)n1 (configuration not stated)	none
COc1ccccc1C(=O)N1[C@H]2CC[C@@H]1c1cnc(-c3ccccc3)nc1C2	none
COCCNc1nc2c(S(=O)(=O)c3ccccc3)nnn2c2ccc(Cl)cc12	none
Cc1noc([C@@H]2CN(Cc3ccncc3)C[C@H]2CO)n1	none
COc1ccc(C2Cn3nnc(-c4nc(-c5ccc(OC)c(F)c5)no4)c3CO2)cc1 (configuration not stated)	none
COCCN1C(=O)c2ccccc2C(C(=O)Nc2nc3ccccc3s2)C12CCCCC2 (configuration not stated)	Pf Dd2 inh 2.5µM
O=C(Cc1ccccc1)N1CCNc2cnc(Nc3ccccc3)nc2C1	none
Cc1ccc(NC(=O)Nc2ccccc2)c(=O)n1CC(=O)NCC1CCCO1 (configuration not stated)	none
Cn1nccc1C(=O)NCC1Cn2cccc2CN1Cc1ccccc1 (configuration not stated)	none
CCOc1ccc(C(=O)N2CCC(Cc3nc(-c4ccc(OC)cc4)no3)CC2)cc1OCC	Pf Dd2 inh 8.91µM

Source: PubChem
